The record followed here is PubChem BioAssay (Tox21).

Assay [1] can be described thus: qHTS assay to test for compound auto fluorescence at 460 nm (blue) in HEK293 cell free culture (AID 720681). The method in brief:
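Test compounds were pinned into cell-free culture medium (DMEM with 10% FBS) and fluorescence was read directly at Ex/Em 405/460 nm. Signals were expressed as fluorescence equivalents of triamterene, with DMSO vehicle as control.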
A general note: In qHTS, concentration-response curves come from the screen itself.

A short description of assay [2]: qHTS assay to test for compound auto fluorescence at 535 nm (green) in HEK293 cell free culture (AID 720682). The method, boiled down:
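Green-channel intensity (Ex/Em 485/535 nm) was recorded from compound-treated wells containing only DMEM with 10% FBS. Fluorescein provided the equivalency standard.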

Assay [3] can be described thus: qHTS assay to test for compound auto fluorescence at 590 nm (red) in HEK293 cell free culture (AID 720683). The method in brief:
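Tox21 10K library compounds were pinned into cell-free DMEM with 10% FBS and fluorescence was read at excitation 540 nm. Activity is expressed as Rose Bengal sodium equivalency.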

Assay [4] in a line: qHTS assay to test for compound auto fluorescence at 590 nm (red) in HepG2 cell free culture (AID 720684). The method in brief:
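Red fluorescence (540 nm excitation, 590 nm emission) was measured after compound transfer into cell-free MEM supplemented with 10% FBS. Values are equivalencies against Rose Bengal sodium.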

A short description of assay [5]: qHTS assay to test for compound auto fluorescence at 460 nm (blue) in HepG2 cell free culture (AID 720685). The method in brief: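 Compound (23 nL) or DMSO pinned into cell-free MEM with 10% FBS; blue fluorescence read at 405/460 nm excitation/emission, expressed as auto-fluorescence equivalency to triamterene.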
Assay [6] in a line: qHTS assay to test for compound auto fluorescence at 535 nm (green) in HepG2 cell free culture (AID 720686).
A short description of assay [7]: qHTS assay to test for compound auto fluorescence at 460 nm (blue) in HepG2 cells (AID 720687). The method, boiled down:
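Cells (2,000/well in MEM with 10% FBS) attached overnight at 37 C, then were exposed to compound or DMSO for 1 hr at 37 C, 5% CO2. Fluorescence read at Ex/Em 405/460 nm, expressed as triamterene-equivalent signal.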

For assay [8], the target named is Glucocorticoid receptor (Homo sapiens) (UniProt P04150). The assay can be described thus: qHTS assay to identify small molecule agonists of the glucocorticoid receptor (GR) signaling pathway (AID 720691; active = well fitted activation curve with a large enough effect in the signal ratio in the repeat runs, not every such curve was filed as active; inconclusive = weak or mixed curves, or effect the other way; inactive = no such curve, though single readings can be large or run the other way; the % refers to the signal ratio; also: potency is read from the fitted curve at half-maximal effect). The method in brief:
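GR-bla HeLa cells (beta-lactamase reporter under glucocorticoid response element) were plated 4 h at 37 C/5% CO2, given compounds in DMSO, and incubated 18 h at 37 C. LiveBLAzer B/G FRET substrate was added for 2 h at room temperature, then fluorescence intensity read.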

The nature of assay [9]: qHTS assay for identifying genotoxic compounds that show differential cytotoxicity against isogenic chicken DT40 cell lines with known DNA damage response pathways - wild type cell line (AID 743012). Also: nearly all actives have a fitted effect of over 60% in size. Also: potency is read from the fitted curve at half-maximal effect. The method in brief:
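Parental DNA repair-proficient DT40 cells, 300 per well, were pre-incubated ~0.5 h at 37 C/5% CO2, pin-dosed with compounds in DMSO, then incubated 40 h. Viability was read as CellTiter-Glo luminescence after 30 min at room temperature.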

Assay [10] can be described thus: qHTS assay for identifying genotoxic compounds that show differential cytotoxicity against isogenic chicken DT40 cell lines with known DNA damage response pathways - Rev3 mutant cell line (AID 743014). Also: nearly all actives have a fitted effect of over 55% in size. Also: potency is read from the fitted curve at half-maximal effect.
The nature of assay [11]: qHTS assay for identifying genotoxic compounds that show differential cytotoxicity against isogenic chicken DT40 cell lines with known DNA damage response pathways - Rad54/Ku70 mutant cell line (AID 743015). Also: nearly all actives have a fitted effect of over 60% in size. Also: potency is read from the fitted curve at half-maximal effect.
Assay [12] is described as follows: qHTS assay to identify small molecule antagonists of the thyroid receptor (TR) signaling pathway - cell viability counter screen (AID 743064). Also: nearly all actives have a fitted effect of over 50% in size. The method, boiled down: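 In rat pituitary GH3.TRE-Luc reporter cells co-exposed to compound and 1 nM T3 for 23.5 h, cytotoxicity was assessed with CellTiter-Fluor in the same wells, read by fluorescence.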
Assay [13] has as its target Glucocorticoid receptor (Homo sapiens) (UniProt P04150). Put plainly: qHTS assay to identify small molecule antagonists of the glucocorticoid receptor (GR) signaling pathway (AID 720692; active = well fitted inhibition curve with a large enough effect in the signal ratio in the repeat runs, not every such curve was filed as active; inconclusive = weak or mixed curves, or effect the other way; inactive = no such curve, though single readings can be large or run the other way; the % refers to the signal ratio; also: potency is read from the fitted curve at half-maximal effect). The method in brief:
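GR-bla HeLa cells (beta-lactamase reporter under glucocorticoid response element) were pre-plated 4 h at 37 C, treated with compounds plus 5 nM dexamethasone (final) for 18 h, then read by LiveBLAzer B/G FRET fluorescence after 2 h.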

The nature of assay [14]: qHTS assay to identify small molecule antagonists of the glucocorticoid receptor (GR) signaling pathway - cell viability counter screen (AID 720693). Also: nearly all actives have a fitted effect of over 55% in size.
Assay [15] is described as follows: qHTS assay to identify small molecule antagonists of the androgen receptor (AR) signaling pathway - cell viability counter screen (AID 743033; also: nearly all actives have a fitted effect of over 45% in size).
In assay [16] the target is Androgen receptor (Homo sapiens) (UniProt P10275). Put plainly: qHTS assay to identify small molecule antagonists of the androgen receptor (AR) signaling pathway (AID 743035; active = well fitted inhibition curve with a large enough effect in the signal ratio in the repeat runs, not every such curve was filed as active; inconclusive = weak or mixed curves, or effect the other way; inactive = no such curve, though single readings can be large or run the other way; the % refers to the signal ratio; also: potency is read from the fitted curve at half-maximal effect). The method in brief: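 HEK293 cells stably carrying a UAS-driven beta-lactamase reporter (AR-UAS-bla GripTite) were plated for 4 h at 37C, then given compound and the agonist R1881 and incubated 16 h. Reporter activity was read by LiveBLAzer B/G FRET fluorescence after 2 h at room temperature.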
Chain of Androgen receptor (Homo sapiens) (P10275 whole entry, looked up): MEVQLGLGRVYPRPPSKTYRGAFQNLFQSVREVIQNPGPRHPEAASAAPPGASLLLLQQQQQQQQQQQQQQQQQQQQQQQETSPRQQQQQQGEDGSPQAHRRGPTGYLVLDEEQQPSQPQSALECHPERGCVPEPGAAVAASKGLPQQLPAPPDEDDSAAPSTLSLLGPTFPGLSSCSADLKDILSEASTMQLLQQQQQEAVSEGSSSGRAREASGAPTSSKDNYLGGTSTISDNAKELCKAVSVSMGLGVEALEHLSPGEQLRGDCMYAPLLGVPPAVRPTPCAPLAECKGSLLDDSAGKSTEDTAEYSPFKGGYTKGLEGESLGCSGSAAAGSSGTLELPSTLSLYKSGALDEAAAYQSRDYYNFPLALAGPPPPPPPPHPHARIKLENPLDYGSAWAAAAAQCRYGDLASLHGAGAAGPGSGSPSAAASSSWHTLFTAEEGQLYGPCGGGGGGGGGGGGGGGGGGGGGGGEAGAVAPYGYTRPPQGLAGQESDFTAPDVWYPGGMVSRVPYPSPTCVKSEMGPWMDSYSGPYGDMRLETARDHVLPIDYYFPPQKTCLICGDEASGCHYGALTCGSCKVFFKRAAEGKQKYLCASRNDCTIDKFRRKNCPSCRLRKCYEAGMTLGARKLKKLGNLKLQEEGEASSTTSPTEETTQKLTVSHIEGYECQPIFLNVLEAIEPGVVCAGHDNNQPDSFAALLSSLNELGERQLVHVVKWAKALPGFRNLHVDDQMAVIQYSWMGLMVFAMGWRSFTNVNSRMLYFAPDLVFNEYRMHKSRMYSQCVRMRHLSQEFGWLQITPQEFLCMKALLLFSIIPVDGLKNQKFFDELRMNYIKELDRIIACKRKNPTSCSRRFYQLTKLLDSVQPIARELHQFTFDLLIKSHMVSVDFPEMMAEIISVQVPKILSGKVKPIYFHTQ

The target is the same in assay [17]. The assay can be described thus: qHTS assay to identify small molecule agonists of the androgen receptor (AR) signaling pathway (AID 743036; active = well fitted activation curve with a large enough effect in the signal ratio in the repeat runs, with a control signal flat, not every such curve was filed as active; inconclusive = weak or mixed curves, or effect the other way; inactive = no such curve, though single readings can be large or run the other way; the % refers to the signal ratio). The method in brief:
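Cell-based FRET reporter assay: HEK293 line with a UAS-beta-lactamase construct, compounds added in DMSO, 16 h exposure at 37C, then 2 h substrate step at room temperature and fluorescence intensity read.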

Assay [18] shares this target. Put plainly: qHTS assay to identify small molecule antagonists of the androgen receptor (AR) signaling pathway using the MDA cell line (AID 743042; also: nearly all actives have a fitted effect of over 55% in size; also: potency is read from the fitted curve at half-maximal effect). The method in brief:
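MDA-kb2 cells (human breast carcinoma, stably carrying an MMTV-luciferase reporter responsive to AR and GR) were plated at 3,000 cells/well and preincubated 5 hr at 37C, then given compound plus R1881 agonist for 16 h. ONE-Glo luminescence was read.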

Assay [19] can be described thus: qHTS assay to identify small molecule antagonists of the androgen receptor (AR) signaling pathway using the MDA cell line - cell viability counter screen (AID 743041; also: nearly all actives have a fitted effect of over 45% in size). The method in brief: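 MDA-kb2 AR-luc human breast carcinoma cells (MMTV-luciferase, AR/GR responsive) were treated with compounds plus R1881 agonist for 16 h at 37 °C. Viability was read as CellTiter-Fluor fluorescence in the same wells as the reporter assay.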

Several values for one entry are separate records, joined by “and”; a condition that tells them apart may be missing. Equal entries are not always repeated. Some structures have more than one record in an assay (separate samples or runs), and their calls can disagree. Activity calls are given as the source filed them. Unless noted, calls follow the shape of the dose curve; as a rule, active = well fitted curve in the direction sought with a large enough effect in the repeat runs; inconclusive = weak or mixed curves; inactive = no such curve, though single readings can be large; an effect the other way counts as inactive or inconclusive.

Chain of Glucocorticoid receptor (Homo sapiens) (P04150 whole entry, looked up): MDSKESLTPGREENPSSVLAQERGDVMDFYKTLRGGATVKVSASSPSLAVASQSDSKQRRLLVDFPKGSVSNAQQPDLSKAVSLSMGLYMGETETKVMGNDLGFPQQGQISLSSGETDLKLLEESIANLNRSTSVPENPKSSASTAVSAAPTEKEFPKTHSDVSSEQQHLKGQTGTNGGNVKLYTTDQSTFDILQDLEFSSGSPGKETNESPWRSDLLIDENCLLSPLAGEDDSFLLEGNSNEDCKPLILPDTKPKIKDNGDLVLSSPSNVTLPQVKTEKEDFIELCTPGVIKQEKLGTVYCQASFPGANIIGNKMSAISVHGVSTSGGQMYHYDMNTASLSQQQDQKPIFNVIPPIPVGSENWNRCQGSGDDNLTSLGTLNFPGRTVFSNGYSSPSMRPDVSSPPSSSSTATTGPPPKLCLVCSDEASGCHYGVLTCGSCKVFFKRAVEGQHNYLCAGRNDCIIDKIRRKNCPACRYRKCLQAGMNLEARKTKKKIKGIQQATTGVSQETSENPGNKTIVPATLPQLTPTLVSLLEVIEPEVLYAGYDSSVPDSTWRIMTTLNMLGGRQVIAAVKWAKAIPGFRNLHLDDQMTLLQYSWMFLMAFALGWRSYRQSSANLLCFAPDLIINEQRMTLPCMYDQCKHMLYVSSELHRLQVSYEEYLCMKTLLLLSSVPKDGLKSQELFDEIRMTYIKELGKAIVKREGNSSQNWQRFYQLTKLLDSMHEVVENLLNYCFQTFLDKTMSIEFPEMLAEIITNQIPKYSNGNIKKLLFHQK

As to `C=C[C@@]1(C)CC(=O)[C@]2(O)[C@@]3(C)[C@@H](O)CCC(C)(C)[C@@H]3[C@H](O)[C@H](OC(C)=O)[C@@]2(C)O1`, the Potency entry in assay [1], in assay [2], in [3], in [4], in assay [5] and in [6] was “inactive” in each case. For the same compound, the Potency result in assay [7], in [8] and in assay [12] was “inactive” each time. The Potency in assay [9] was 26.6 µM (active) and 30.6 µM (active); in assay [10], “inactive and 48.6 µM (active)”; in assay [11] it was 23.7 µM (active) and 24.3 µM (active).
Regarding `C=C1C[C@H]2[C@@H]3C=C(C)C4=CC(=O)CC[C@]4(C)[C@H]3CC[C@]2(C)[C@@]1(OC(C)=O)C(C)=O`, the Potency result in [1], in assay [2], in assay [4], in assay [5], in assay [6] and in assay [7] was “inactive” each time. The Potency entry in [13], in assay [14], in assay [15], in assay [18] and in assay [12] was “inactive” throughout. The Potency in assay [8] is 120 nM [inconclusive] (active) and 14.1 nM (active); in [9], 7.5 µM (active) and 14 µM (active); in assay [10] it was 8.41 µM (active) and 14 µM (active); in assay [11], 10.6 µM (active) and 17.6 µM (active); in [16], 1770 nM (active). The compound was called inactive in assay [17].
For `C1COCCN1`, the Potency entry in assay [1], in assay [2], in [3], in assay [4], in assay [5] and in assay [6] was “inactive” in each case. Besides, the Potency entry in assay [7], in assay [14], in assay [9], in assay [10], in assay [11] and in [19] was “inactive” each time. Also, the Potency entry in [12] was “inactive”.
On to `C[C@]12CC[C@@H]3c4ccc(O)cc4CC[C@H]3[C@@H]1CC[C@H]2O`, for which the Potency result in assay [1], in [2], in assay [4], in assay [5], in assay [6] and in assay [7] was “inactive” each time. For the same compound, the Potency result in assay [8] and in assay [19] was “inactive” each time. In addition, the Potency in [13] was 6270 nM (active); in assay [9], 44 µM (active) and 48.6 µM (active); in assay [10], 24.8 µM (active) and 48.6 µM (active); in [11] it was 27.8 µM (active) and 54.5 µM (active).
Consider `CC(=O)Oc1ccc(C(c2ccc(OC(C)=O)cc2)c2ccccn2)cc1`, for which the Potency entry in assay [1], in assay [2], in assay [3], in assay [4], in assay [5] and in [6] was “inactive” throughout. Besides, the Potency result in assay [7], in assay [14] and in assay [16] was “inactive” in each case. The Potency in assay [9] is 23.7 µM (active) and inactive; in assay [18], 765 nM (active). Further, in assay [17], the outcome was inactive.
In the case of `CCCCCCC(C)O` (stereo not drawn), the Potency result in assay [1], in [2], in [4], in [5], in assay [6] and in assay [7] was “inactive” throughout. Further, the Potency result in assay [8], in assay [13], in assay [9], in assay [10], in assay [11] and in assay [15] was “inactive” in each case. The Potency entry in assay [19] and in assay [12] was “inactive” throughout.
With `O=C(O)CCCCCCCCCCCC(=O)O`, the Potency entry in [1], in assay [2], in assay [3], in assay [4], in assay [5] and in assay [6] was “inactive” each time. Further, the Potency entry in assay [7], in assay [9], in assay [10], in assay [11], in [15] and in assay [19] was “inactive” each time. Further, in assay [12], the Potency entry is “inactive”.
As for `[O-]/[N+](=N\O)c1ccccc1`, the Potency result in [1], in assay [2], in assay [4], in assay [5], in [6] and in [7] was “inactive” throughout. In addition, the Potency entry in assay [9], in assay [10], in [15], in assay [19] and in assay [12] was “inactive” in each case.
For the compound `c1ccc2cc3ccccc3cc2c1`, the Potency entry in assay [1], in assay [2], in assay [4], in assay [5], in assay [6] and in [7] was “inactive” each time. Besides, the Potency result in [8], in assay [13], in [9], in [10], in assay [11] and in assay [15] was “inactive” each time. The Potency entry in assay [12] was “inactive”.
For `CC(=O)[C@H]1CC[C@H]2[C@@H]3CC=C4C[C@@H](O)CC[C@]4(C)[C@H]3CC[C@]12C`, the Potency entry in assay [1], in assay [2], in assay [4], in assay [5], in assay [6] and in assay [7] was “inactive” each time. Besides, the Potency entry in assay [14], in assay [9], in [11], in assay [15] and in [12] was “inactive” in each case. Besides, the Potency in assay [10] is 485 nM (active).
For `CC(=O)Oc1c(C)c(C)c2c(c1C)CC[C@@](C)(CCC[C@H](C)CCC[C@H](C)CCCC(C)C)O2`, the Potency result in assay [1], in [2], in assay [3], in assay [4], in assay [5] and in assay [6] was “inactive” in each case. For the same compound, the Potency entry in [7], in assay [14], in assay [15], in assay [19] and in assay [12] was “inactive” each time.
On to `COc1ccc2nc(N)sc2c1`, for which the Potency entry in assay [1], in [2], in assay [4], in assay [5], in [6] and in assay [7] was “inactive” each time. Also, the Potency result in [8], in [13], in assay [14], in assay [9], in [10] and in assay [11] was “inactive” each time. The Potency entry in assay [15], in assay [16], in assay [18] and in assay [12] was “inactive” in each case. In addition, the result in assay [17] was inactive.
As to `CNC[C@H](O)c1ccc(O)c(O)c1`, the Potency entry in [1], in [2], in assay [3], in assay [4], in assay [5] and in assay [6] was “inactive” each time. Moreover, the Potency entry in [7], in assay [10], in assay [15] and in assay [19] was “inactive” in each case. The Potency in [9] is 29.8 µM (active).
